Screens: PubChem BioAssay, National Center for Advancing Translational Sciences (NCATS)
In the library only some 17% were active in any assay of this set; here they are far more common.
DT40 TDP1 no CPT = qHTS for Inhibitors of human tyrosyl-DNA phosphodiesterase 1 (TDP1): qHTS in cells in absence of CPT. DT40 Tdp1-/- hTDP1 cells, no CPT, ATP luminescence, 48 h. Potency, µM (series often up to 46.2 µM), inactives show top-dose activity change, negative = growth inhibition, usual class: inhibitors. 420,000 tested, 15% active. AID 686978, 2013; further: on the % scale 0 is the no-effect control and ±100 the full control effect; nearly all actives have a fitted effect of over 55% in size
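Camptothecin absent (DMSO only). Human TDP1-complemented DT40 knockout cells, 400 cells/well, 37 °C for minimum 48 hr; ATP measured via CellTiter-Glo, 30 min dark incubation, luminescence.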
HepG2 viability = kills HepG2 cells in TGF-b inhibitor counter-screen; Potency, µM (highest dose often 46.1 µM), without a hit: top-dose activity change, negative = cytotoxicity, usual class: cytotoxic; 410,000 tested, 0.76% active; HepG2 CAGA-GFP viability, ATP luminescence, 18 h
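HepG2 CAGA-GFP cells (1000/well, DMEM with 1% FBS) received compound, then TGF-beta at 500 pg/mL final, and were incubated 18 hours at 37 degrees C. Viability was read by CellTiter-Glo luminescence. Media-only wells were set as complete cell-killing and DMSO as no toxicity.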
ATXN2 expr inh = ATXN2 expression inhibition. HEK-293 ATXN2-luciferase reporter, luminescence, 24 h. Potency, µM (series often up to 57 µM), for inactives: top-dose activity change, negative = inhibition, actives largely listed as inhibitors. 360,000 tested, 0.72% active. AID 1745845; further: on the % scale 0 is the no-effect control and ±100 the full control effect; nearly all actives have a fitted effect of over 55% in size
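qHTS (up to 57 uM final) was run with 24 h compound exposure of reporter cells at 37 °C. Each well was multiplexed: SteadyGlo luminescence measured ATXN2-luciferase expression after a fluorogenic Gly-Phe-AFC viability readout (25 uM final).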
DT40 TDP1 CPT = DT40-hTDP1 cell growth loss with CPT | chicken DT40 Tdp1-/-;hTDP1 cells + 20 nM CPT, ATP luminescence, 48 h | Potency, µM (top dose mostly 46.2 µM), without a hit: top-dose activity change, negative = growth inhibition, most hits filed as inhibitors | 420,000 tested, 12% active; further: on the % scale 0 is the no-effect control and ±100 the full control effect; nearly all actives have a fitted effect of over 55% in size
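Chicken DT40 Tdp1-/- cells complemented with human TDP1, 400 cells/well, exposed to compounds plus 20 nM camptothecin for at least 48 h at 37 C; viability read as ATP content by CellTiter-Glo luminescence.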
TGFb inhibitor = TGF-b pathway inhibition | HepG2 CAGA-GFP TGF-b/SMAD3 reporter, GFP fluorescence, 18 h; TGF-beta stimulated, 500 pg/mL final | Potency, µM (highest dose often 46.1 µM), for inactives: top-dose activity, negative = inhibition, usual class: inhibitors | 410,000 tested, 1.2% active | AID 588855; further: on the % scale 0 is the no-effect control and ±100 the full control effect; nearly all actives have a fitted effect of over 65% in size
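Read-out: total well GFP (ex488/em500-530) summed from mean per-cell fluorescence. Cells: HEPG2 CAGA-GFP, 1% FBS DMEM, 18 h at 37 degrees C with 500 pg/mL final TGF-beta. Unstimulated wells served as the full-inhibition control; stimulated DMSO wells = 0%.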
S2 tox = cell viability loss in ATXN counter-screen; S2 cells (HEK-293 line with an ATXN2-luciferase reporter) viability, CellTiter-Fluor protease fluorescence, 24 h; Potency, µM (top dose mostly 56.7 µM), hits mostly cytotoxic; 400,000 tested, 0.49% active; further: nearly all actives have a fitted effect of over 40% in size
Numbers without * were called inactive; [ ] = dose if it differs, or a comment. The call rests on the fitted dose curve; in most records, active means well fitted curve in the direction sought with a large enough effect; inconclusive means small, poorly fitted or top-dose-only effect, or another doubt; inactive means no such curve, though single readings can be large; an effect the other way counts as inactive or inconclusive. Potency means the concentration at half of the fitted maximal effect.

Screening CCOC(=O)c1cc(-c2ccc(OC)cc2)n(CCC(=O)Nc2nc3ccc(OCC)cc3s2)c1C returned DT40 TDP1 no CPT 9.2µM*, HepG2 viability -16.4%, DT40 TDP1 CPT 16.4µM* and TGFb inhibitor 0.0%.
For COCC1CCCCN1C(=O)C1CCN(c2nc(-c3ccccc3)nc3c2CCC3)CC1 (centres undefined) the results were DT40 TDP1 no CPT 14.6µM*, HepG2 viability -20.6%, ATXN2 expr inh -21.7%, DT40 TDP1 CPT 18.4µM*, TGFb inhibitor 11.2% and S2 tox inactive.
For COc1ccc(OC)c(C2C3=C(COC3=O)Nc3cc4c(cc32)OCO4)c1 (centres undefined) the results were DT40 TDP1 no CPT 0.146µM*, HepG2 viability 1.0%, ATXN2 expr inh -12.7%, DT40 TDP1 CPT 0.164µM*, TGFb inhibitor inconclusive and S2 tox inconclusive.
FC(F)Sc1ccc(NC(=S)NCc2ccccc2)cc1 was read as DT40 TDP1 no CPT inconclusive, HepG2 viability -14.2%, ATXN2 expr inh -13.8%[11.3 µM], DT40 TDP1 CPT 25.9µM*, TGFb inhibitor inconclusive and S2 tox inactive.
For CN(C)c1nc(SCC(=O)Nc2ccc(Cl)c(Cl)c2)nc(N2CCOCC2)n1 the results were DT40 TDP1 no CPT 23.1µM*, HepG2 viability -8.3%, ATXN2 expr inh -13.4%, DT40 TDP1 CPT -74.5%, TGFb inhibitor 1.3% and S2 tox inactive.
Screening COc1ccc(-c2coc3c(C(=O)NCc4cccs4)cccc23)c(C)c1 returned DT40 TDP1 no CPT 18.4µM*, HepG2 viability -15.8%, ATXN2 expr inh 0.0%, DT40 TDP1 CPT 23.1µM*, TGFb inhibitor inconclusive and S2 tox inactive.
CCN1CCN(CC(=O)Nc2cccc(C)c2C)C(=O)C1=O was read as DT40 TDP1 no CPT -25.3%, HepG2 viability 3.5%, ATXN2 expr inh 8.0%, DT40 TDP1 CPT 2.31µM*, TGFb inhibitor -1.2% and S2 tox inactive.
COc1ccc2c(c1)Cc1sc(NC(=O)c3ccc(Cl)cc3)nc1-2 was read as DT40 TDP1 no CPT 13µM*, HepG2 viability -13.7%, DT40 TDP1 CPT 20.6µM* and TGFb inhibitor -8.1%.
Cc1c(C(=O)N(Cc2ccc(F)cc2)C2CCS(=O)(=O)C2)oc2ccccc12 (centres undefined) was read as DT40 TDP1 no CPT -28.1%, HepG2 viability 3.7%, ATXN2 expr inh 4.1%, DT40 TDP1 CPT inconclusive, TGFb inhibitor -0.9% and S2 tox inactive.
COC1OCC(O)C(NC(=O)N(C)N=O)C1O (centres undefined) was read as DT40 TDP1 no CPT 3.1%, HepG2 viability -0.4%, DT40 TDP1 CPT -11.5%, TGFb inhibitor 0.9% and S2 tox inactive.
Screening NC(=O)CCN1CCCCC1 returned DT40 TDP1 no CPT 23.5%, HepG2 viability -12.3%, ATXN2 expr inh 3.3%[11.3 µM], DT40 TDP1 CPT 1.3%, TGFb inhibitor -1.5% and S2 tox inactive.
Screening CCOC(=O)c1ccc(N2C(=O)c3n[nH]c(-c4ccco4)c3C2c2ccc(C(=O)OC)cc2)cc1 (centres undefined) returned DT40 TDP1 no CPT 14.6µM*, HepG2 viability -39.1%, ATXN2 expr inh inconclusive, DT40 TDP1 CPT 25.9µM*, TGFb inhibitor inconclusive and S2 tox inconclusive.
Screening COc1ccccc1C1NC(c2ccc3c(c2)OCO3)=CC(c2ccccc2O)N1 (centres undefined) returned DT40 TDP1 no CPT 10µM*, HepG2 viability -29.2%, DT40 TDP1 CPT 11.2µM* and TGFb inhibitor inconclusive.
For Cc1nn(-c2ccccc2)c2c1CC(=O)Nc1ccccc1-2 the results were DT40 TDP1 no CPT 0.82µM*, HepG2 viability 2.9%, ATXN2 expr inh 37.8%, DT40 TDP1 CPT 0.651µM*, TGFb inhibitor inconclusive and S2 tox inconclusive.
Screening COc1cccc(NC(=O)C(=O)NCCC2CCCCN2S(=O)(=O)c2cccs2)c1 (centres undefined) returned DT40 TDP1 no CPT 16.4µM*, HepG2 viability -7.9%, ATXN2 expr inh 39.8%, DT40 TDP1 CPT inconclusive, TGFb inhibitor -5.0% and S2 tox inactive.
Screening CCCn1c(C)cc(/C=C(\C#N)C(=O)OCC(=O)Nc2ccc(OC)c(Cl)c2)c1C returned DT40 TDP1 no CPT 11.6µM*, HepG2 viability -34.2%, ATXN2 expr inh 6.4%, DT40 TDP1 CPT -27.2%, TGFb inhibitor -3.2% and S2 tox inactive.
Screening O=c1oc2c3c4c(cc2c2c1CCC2)OCCN4CCC3 returned DT40 TDP1 no CPT inconclusive, HepG2 viability -9.1%, ATXN2 expr inh inconclusive, DT40 TDP1 CPT 18.4µM* and TGFb inhibitor 0.8%.
`C=C(C)C1Cc2c(C)nn(-c3cccc4ccccc34)c2C1` (centres undefined) gave DT40 TDP1 no CPT inconclusive, HepG2 viability -29.2%, ATXN2 expr inh -12.8%, DT40 TDP1 CPT 20.6µM*, TGFb inhibitor inconclusive and S2 tox inactive.
Screening COc1cc(C)c2c(c1OC)C(=O)CC2 returned DT40 TDP1 no CPT -0.7%, HepG2 viability -12.8%, ATXN2 expr inh -25.2%, DT40 TDP1 CPT -11.1%, TGFb inhibitor inconclusive and S2 tox inactive.
For CC(=O)Nc1ccc(NC(=O)C(C)OC(=O)c2ccc(C)s2)cc1 (centres undefined) the results were DT40 TDP1 no CPT -26.9%, HepG2 viability -3.1%, ATXN2 expr inh -8.7%, DT40 TDP1 CPT -5.6%, TGFb inhibitor 2.0% and S2 tox inactive.
`Clc1ccc(-[n+]2c(-c3cccc(Br)c3)[nH]c3nc4ccccc4nc32)cc1` gave DT40 TDP1 no CPT 25.9µM*, HepG2 viability 0.7%, ATXN2 expr inh -28.9%, DT40 TDP1 CPT inconclusive and TGFb inhibitor -4.1%.
`COc1ccccc1N(C)S(=O)(=O)c1ccc(C(=O)N(C)Cc2cccc(F)c2)cc1` gave DT40 TDP1 no CPT 16.4µM*, HepG2 viability -20.9%, DT40 TDP1 CPT 16.4µM*, TGFb inhibitor -13.0% and S2 tox inactive.
Screening Cn1c(=O)c2c(-c3ccccc3)n3c4ccccc4nc(-c4ccccc4)c3c2n(C)c1=O returned DT40 TDP1 no CPT 14.6µM*, HepG2 viability -1.7%, ATXN2 expr inh -4.5%, DT40 TDP1 CPT inconclusive, TGFb inhibitor -2.9% and S2 tox inactive.
